We go through 6 compounds from PubChem BioAssay (EPA / NIEHS).

For assay [1], the target named is human Beta-secretase (BACE), BACE1 (gene 23621) (UniProt P56817). Briefly: NVS_ENZ_hBACE: NovaScreen (NVS) Enzymatic Assay for human Beta-secretase (BACE) (AID 2283140).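 Further: hits are inhibitors that reduce fluorescent substrate signal versus DMSO.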 In a few lines:
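Compounds were first tested in duplicate at 25 uM, then actives in concentration series, against recombinant BACE1 from SF9 cells. Enzyme activity was measured by fluorescence intensity 1 hour after dosing, with DMSO as negative control.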

In assay [2] the target is human Ephrin type-A Receptor 1 (EphA1), EPHA1 (gene 2041) (UniProt P21709). The experiment in a line: NVS_ENZ_hEphA1: NovaScreen (NVS) Enzymatic Assay for human Ephrin type-A Receptor 1 (EphA1) (AID 2283158).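 Further: activity is signal loss versus DMSO meaning EphA1 kinase inhibition.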 In a few lines:
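Cell-free kinase activity with recombinant protein, 1 hour after dosing; product separated by electrophoretic mobility shift, fluorescence read. Primary screen at 25 uM in duplicate; hits run as concentration-response up to 50 uM, relative to DMSO.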

Assay [3] concerns the target human Phosphodiesterase 10 (PDE10), PDE10A (gene 10846) (UniProt Q9Y233). Briefly: NVS_ENZ_hPDE10: NovaScreen (NVS) Enzymatic Assay for human Phosphodiesterase 10 (PDE10) (AID 2283195). Put shortly:
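PDE10A, cell-free; 1 h incubation; fluorescence intensity + electrophoretic mobility shift separating substrate/product; DMSO = baseline; 25 uM duplicate primary, CRC up to 50 uM.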

Assay [4] concerns the target human Adenosine A1 Receptor (AdoRA1), ADORA1 (gene 134) (UniProt P30542). Briefly: NVS_GPCR_hAdoRA1: NovaScreen (NVS) G Protein-Coupled Receptor Assay for human Adenosine A1 Receptor (AdoRA1) (AID 2283254). In a few lines: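 Each chemical is first tested twice at 25 uM, actives later in dilution series, against a radioligand bound to human cortex membranes; after 1 h, filter-retained counts are compared with DMSO controls, lower signal indicating displacement.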

Assay [5] deals with Muscarinic acetylcholine receptor M2 (Homo sapiens) (UniProt P08172). Briefly: NVS_GPCR_hM2: NovaScreen (NVS) G Protein-Coupled Receptor Assay for human Muscarinic, M2 Receptor (AID 2283273). In a few lines:
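CHO membrane prep, radioligand + test compound, 1 h; filtration, scintillation count. Screen 25 uM duplicate → conc. series for actives. Readout: decrease in binding vs DMSO control.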

Assay [6] addresses human Thromboxane A2 Receptor (TXA2), TBXA2R (gene 6915) (UniProt P21731). The experiment in a line: NVS_GPCR_hTXA2: NovaScreen (NVS) G Protein-Coupled Receptor Assay for human Thromboxane A2 Receptor (TXA2) (AID 2283282).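 Further: actives reduce bound radioligand signal relative to DMSO baseline.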 In a few lines:
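Cell-free radioligand binding with human platelet-derived receptor; 1 h after dosing, filter-based scintillation counting, loss of signal vs DMSO. Primary screen in duplicate at 25 uM.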

The target of assay [7] is human Peripheral-type Benzodiazepine Receptor (PBR), TSPO (gene 706) (UniProt P30536). The experiment in a line: NVS_MP_hPBR: NovaScreen (NVS) Membrane Protein Assay for human Peripheral-type Benzodiazepine Receptor (PBR) (AID 2283331).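 Further: hits reduce radioligand binding relative to DMSO baseline.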 In a few lines:
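Scintillation counts of filter-bound radioligand served as read-out after 1 h chemical dosing of human colonic membrane preparations. Activity was scored as signal loss against DMSO; initial duplicates at 25 uM, confirmatory concentration series afterward.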

Assay [8] addresses human Neurokinin, NK2 Receptor, TACR2 (gene 6865) (UniProt P21452). Briefly: NVS_GPCR_hNK2: NovaScreen (NVS) G Protein-Coupled Receptor Assay for human Neurokinin, NK2 Receptor (AID 2283278).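 Further: actives reduce bound radioligand signal relative to DMSO baseline.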 Put shortly:
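Test chemicals displace a radioligand from receptor prepared from CHO cells in a cell-free format, read after 4 hours by scintillation counting on filters. Screening starts at 25 uM in duplicate, and active chemicals then go to concentration series.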

For assay [9], the target named is human Caspase 5 (CASP5), CASP5 (gene 838) (UniProt P51878). The experiment in a line: NVS_ENZ_hCASP5: NovaScreen (NVS) Enzymatic Assay for human Caspase 5 (CASP5) (AID 2283137). Put shortly: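 E. coli-derived enzyme, cell-free, 2 h incubation, fluorescence intensity. 25 uM duplicate single-point; hits → concentration series to 50 uM. DMSO baseline, positive/negative controls on every plate.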

In assay [10] the target is human Matrix Metalloproteinase-9 (MMP9), MMP9 (gene 4318) (UniProt P14780). The experiment in a line: NVS_ENZ_hMMP9: NovaScreen (NVS) Enzymatic Assay for human Matrix Metalloproteinase-9 (MMP9) (AID 2283190).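 Further: cell-free recombinant MMP9 protease activity read by fluorescent substrate signal; active means inhibition seen as loss of fluorescence signal versus DMSO.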 In a few lines:
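Screening concentration 25 uM, duplicate wells, then dose series for confirmation. Cell-free enzymatic reaction measured by fluorescence intensity 1 h post-dosing; decreased signal versus DMSO taken as activity.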

Assay [11] addresses human Phosphoinositide 3-kinase alpha (PI3Ka), PIK3CA (gene 5290) (UniProt P42336). Briefly: NVS_ENZ_hPI3Ka: NovaScreen (NVS) Enzymatic Assay for human Phosphoinositide 3-kinase alpha (PI3Ka) (AID 2283196). Put shortly: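 Duplicate single-point screen (25 uM), then singleton dose-response (max 50 uM) for compounds meeting the threshold. Cell-free kinase reaction, 1 h; fluorescent mobility-shift readout.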

Assay [12] addresses rat Adrenergic Receptor, Alpha 2 (Adra2), Non-selective Binding, Adra2a (gene 25083) (UniProt P22909). The experiment in a line: NVS_GPCR_rAdra2_NonSelective: NovaScreen (NVS) G Protein-Coupled Receptor Assay for rat Adrenergic Receptor, Alpha 2 (Adra2), Non-selective Binding (AID 2283299). Put shortly:
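Rat cortical membranes, radioligand competitive displacement read by filter-based scintillation counting 1.25 hours after dosing. Primary screen in duplicate at 25 uM; actives followed up in concentration series.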

Inconclusive results are not listed. The source made the active and inactive calls. How the source made its calls: active means hit-call score of the fitted dose curve at least 0.9, where 1 is the maximum; inconclusive means response in the unintended direction; inactive means score below 0.9.

Sequence of human Phosphodiesterase 10 (PDE10), PDE10A (gene 10846) (Q9Y233 whole entry, looked up): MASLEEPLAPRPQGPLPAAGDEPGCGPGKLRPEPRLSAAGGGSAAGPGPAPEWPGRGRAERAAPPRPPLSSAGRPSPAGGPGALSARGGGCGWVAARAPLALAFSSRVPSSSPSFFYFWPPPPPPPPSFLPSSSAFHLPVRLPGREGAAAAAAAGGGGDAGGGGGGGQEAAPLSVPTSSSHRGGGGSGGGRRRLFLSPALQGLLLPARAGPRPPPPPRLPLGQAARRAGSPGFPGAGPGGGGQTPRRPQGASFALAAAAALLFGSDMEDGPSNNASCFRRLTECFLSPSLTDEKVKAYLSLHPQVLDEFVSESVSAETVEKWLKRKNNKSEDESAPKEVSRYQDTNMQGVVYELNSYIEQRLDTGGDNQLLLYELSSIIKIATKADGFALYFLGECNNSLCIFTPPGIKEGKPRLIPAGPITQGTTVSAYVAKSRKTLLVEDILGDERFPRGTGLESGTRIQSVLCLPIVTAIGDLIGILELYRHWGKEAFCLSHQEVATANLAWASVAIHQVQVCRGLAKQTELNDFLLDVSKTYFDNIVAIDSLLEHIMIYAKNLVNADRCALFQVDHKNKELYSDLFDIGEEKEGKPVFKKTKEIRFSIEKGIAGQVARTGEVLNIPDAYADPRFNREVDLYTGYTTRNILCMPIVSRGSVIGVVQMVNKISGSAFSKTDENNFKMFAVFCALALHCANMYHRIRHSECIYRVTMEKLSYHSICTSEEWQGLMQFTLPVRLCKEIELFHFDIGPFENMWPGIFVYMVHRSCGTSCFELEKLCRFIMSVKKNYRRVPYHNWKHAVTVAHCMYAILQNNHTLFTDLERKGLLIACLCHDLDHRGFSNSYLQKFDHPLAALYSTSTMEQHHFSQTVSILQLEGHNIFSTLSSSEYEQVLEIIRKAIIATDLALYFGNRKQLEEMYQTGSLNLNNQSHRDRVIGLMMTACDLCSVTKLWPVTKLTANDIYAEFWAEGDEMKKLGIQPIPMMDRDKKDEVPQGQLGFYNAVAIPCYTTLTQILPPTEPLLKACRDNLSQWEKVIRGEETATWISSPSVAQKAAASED
Sequence of human Peripheral-type Benzodiazepine Receptor (PBR), TSPO (gene 706) (P30536 whole entry, looked up): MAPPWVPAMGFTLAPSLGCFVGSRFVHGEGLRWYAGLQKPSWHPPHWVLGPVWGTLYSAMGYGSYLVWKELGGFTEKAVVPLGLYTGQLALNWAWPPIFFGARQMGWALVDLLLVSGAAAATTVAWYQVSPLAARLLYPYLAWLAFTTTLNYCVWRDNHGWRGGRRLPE
Sequence of human Beta-secretase (BACE), BACE1 (gene 23621) (P56817 whole entry, looked up): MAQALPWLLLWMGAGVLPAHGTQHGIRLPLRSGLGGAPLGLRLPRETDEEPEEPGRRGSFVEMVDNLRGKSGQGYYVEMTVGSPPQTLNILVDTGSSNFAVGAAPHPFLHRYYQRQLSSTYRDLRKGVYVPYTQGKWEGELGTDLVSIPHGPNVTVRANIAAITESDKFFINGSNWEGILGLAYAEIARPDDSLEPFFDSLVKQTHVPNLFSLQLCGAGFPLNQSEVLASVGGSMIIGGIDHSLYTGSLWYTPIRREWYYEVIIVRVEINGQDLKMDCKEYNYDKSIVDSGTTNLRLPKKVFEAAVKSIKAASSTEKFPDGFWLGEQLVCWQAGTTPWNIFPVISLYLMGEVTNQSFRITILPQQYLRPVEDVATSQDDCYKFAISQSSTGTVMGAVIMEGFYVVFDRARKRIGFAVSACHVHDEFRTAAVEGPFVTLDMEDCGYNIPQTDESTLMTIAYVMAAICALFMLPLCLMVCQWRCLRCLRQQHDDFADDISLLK
Sequence of human Thromboxane A2 Receptor (TXA2), TBXA2R (gene 6915) (P21731 whole entry, looked up): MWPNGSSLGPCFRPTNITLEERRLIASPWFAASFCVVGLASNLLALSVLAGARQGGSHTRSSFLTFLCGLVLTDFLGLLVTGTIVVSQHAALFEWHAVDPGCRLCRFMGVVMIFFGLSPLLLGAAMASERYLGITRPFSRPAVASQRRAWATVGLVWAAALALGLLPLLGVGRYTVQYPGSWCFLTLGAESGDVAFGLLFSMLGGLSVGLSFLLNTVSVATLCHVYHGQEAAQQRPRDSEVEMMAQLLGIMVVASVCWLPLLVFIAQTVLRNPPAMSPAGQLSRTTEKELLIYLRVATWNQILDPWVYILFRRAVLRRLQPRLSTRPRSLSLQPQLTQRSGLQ
Sequence of human Matrix Metalloproteinase-9 (MMP9), MMP9 (gene 4318) (P14780 whole entry, looked up): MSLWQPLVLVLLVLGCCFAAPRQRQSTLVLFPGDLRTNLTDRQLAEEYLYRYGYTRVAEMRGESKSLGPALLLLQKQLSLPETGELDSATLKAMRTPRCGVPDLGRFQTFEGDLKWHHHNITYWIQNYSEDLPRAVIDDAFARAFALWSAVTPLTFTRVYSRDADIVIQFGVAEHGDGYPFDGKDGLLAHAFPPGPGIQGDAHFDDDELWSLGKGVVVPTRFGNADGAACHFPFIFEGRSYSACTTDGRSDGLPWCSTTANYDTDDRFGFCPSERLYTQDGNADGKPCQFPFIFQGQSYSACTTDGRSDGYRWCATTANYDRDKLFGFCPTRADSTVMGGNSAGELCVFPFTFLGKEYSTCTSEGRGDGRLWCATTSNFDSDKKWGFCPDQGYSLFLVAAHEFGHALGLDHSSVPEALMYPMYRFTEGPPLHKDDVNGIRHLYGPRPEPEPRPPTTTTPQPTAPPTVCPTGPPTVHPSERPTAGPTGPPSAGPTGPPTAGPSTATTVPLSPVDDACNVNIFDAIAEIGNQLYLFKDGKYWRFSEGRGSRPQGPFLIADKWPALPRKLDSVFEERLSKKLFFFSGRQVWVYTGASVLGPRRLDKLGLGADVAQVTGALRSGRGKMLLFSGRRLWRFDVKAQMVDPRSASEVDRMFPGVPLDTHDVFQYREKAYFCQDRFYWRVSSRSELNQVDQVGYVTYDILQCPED
Sequence of human Ephrin type-A Receptor 1 (EphA1), EPHA1 (gene 2041) (P21709 whole entry, looked up): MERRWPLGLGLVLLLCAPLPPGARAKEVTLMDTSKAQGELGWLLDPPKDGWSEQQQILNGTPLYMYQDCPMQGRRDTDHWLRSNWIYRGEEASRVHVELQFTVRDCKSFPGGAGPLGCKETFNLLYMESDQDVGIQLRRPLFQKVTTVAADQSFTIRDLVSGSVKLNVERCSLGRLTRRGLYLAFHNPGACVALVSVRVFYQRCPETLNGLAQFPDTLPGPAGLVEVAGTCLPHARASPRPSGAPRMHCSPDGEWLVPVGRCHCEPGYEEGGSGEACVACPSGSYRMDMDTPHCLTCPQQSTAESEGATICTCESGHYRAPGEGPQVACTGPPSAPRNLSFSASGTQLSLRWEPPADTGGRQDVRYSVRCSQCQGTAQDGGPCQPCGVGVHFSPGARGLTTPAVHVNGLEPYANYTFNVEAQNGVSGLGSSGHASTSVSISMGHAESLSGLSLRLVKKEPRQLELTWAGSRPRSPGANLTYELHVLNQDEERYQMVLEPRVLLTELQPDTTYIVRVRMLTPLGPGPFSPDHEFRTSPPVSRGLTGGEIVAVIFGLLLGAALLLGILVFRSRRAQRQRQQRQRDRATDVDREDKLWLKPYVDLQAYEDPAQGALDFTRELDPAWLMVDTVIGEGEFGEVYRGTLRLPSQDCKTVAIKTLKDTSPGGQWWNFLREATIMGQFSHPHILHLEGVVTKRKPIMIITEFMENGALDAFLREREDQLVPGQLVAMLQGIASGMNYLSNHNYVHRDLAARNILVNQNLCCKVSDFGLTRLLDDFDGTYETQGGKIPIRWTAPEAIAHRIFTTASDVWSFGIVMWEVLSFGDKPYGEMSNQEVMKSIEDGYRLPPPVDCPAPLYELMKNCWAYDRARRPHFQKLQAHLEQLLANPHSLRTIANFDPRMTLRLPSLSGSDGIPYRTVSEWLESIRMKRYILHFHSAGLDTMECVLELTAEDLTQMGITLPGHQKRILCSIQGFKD
Sequence of human Neurokinin, NK2 Receptor, TACR2 (gene 6865) (P21452 whole entry, looked up): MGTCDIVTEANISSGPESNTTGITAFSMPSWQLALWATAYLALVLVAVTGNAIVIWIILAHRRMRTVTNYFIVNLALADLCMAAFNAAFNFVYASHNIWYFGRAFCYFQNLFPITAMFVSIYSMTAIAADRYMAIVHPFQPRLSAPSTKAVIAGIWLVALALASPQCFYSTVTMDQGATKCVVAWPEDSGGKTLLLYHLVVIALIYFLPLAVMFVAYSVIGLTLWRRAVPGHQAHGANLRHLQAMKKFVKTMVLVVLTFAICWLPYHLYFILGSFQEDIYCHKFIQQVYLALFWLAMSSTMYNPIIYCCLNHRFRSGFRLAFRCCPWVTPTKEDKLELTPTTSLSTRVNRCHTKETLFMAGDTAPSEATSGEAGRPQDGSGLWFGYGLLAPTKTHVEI
Sequence of rat Adrenergic Receptor, Alpha 2 (Adra2), Non-selective Binding, Adra2a (gene 25083) (P22909 whole entry, looked up): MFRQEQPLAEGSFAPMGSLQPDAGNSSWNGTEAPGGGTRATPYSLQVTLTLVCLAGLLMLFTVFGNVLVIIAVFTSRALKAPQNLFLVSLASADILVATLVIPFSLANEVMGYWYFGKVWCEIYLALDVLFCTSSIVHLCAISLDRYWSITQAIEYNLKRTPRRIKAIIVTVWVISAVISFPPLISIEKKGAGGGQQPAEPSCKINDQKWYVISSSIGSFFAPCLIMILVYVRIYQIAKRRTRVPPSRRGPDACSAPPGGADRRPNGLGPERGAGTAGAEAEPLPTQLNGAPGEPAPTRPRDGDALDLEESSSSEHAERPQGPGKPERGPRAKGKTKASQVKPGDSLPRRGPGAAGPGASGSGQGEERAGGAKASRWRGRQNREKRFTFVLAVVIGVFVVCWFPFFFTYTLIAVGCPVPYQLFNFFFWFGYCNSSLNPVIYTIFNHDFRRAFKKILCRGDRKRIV
Sequence of human Adenosine A1 Receptor (AdoRA1), ADORA1 (gene 134) (P30542 whole entry, looked up): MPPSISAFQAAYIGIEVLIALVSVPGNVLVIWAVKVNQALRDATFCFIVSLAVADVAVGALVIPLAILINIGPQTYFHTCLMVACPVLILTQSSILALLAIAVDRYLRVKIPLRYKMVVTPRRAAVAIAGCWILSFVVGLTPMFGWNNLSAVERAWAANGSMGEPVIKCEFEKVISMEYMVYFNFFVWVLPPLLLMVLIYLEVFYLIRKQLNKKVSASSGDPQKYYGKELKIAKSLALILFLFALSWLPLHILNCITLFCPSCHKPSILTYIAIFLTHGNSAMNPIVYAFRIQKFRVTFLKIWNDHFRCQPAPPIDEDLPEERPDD

Take `CCN(CC)c1ccc2c(C)cc(=O)oc2c1`: the AC50 in [1] is 36.4 µM (active); in assay [5], 10.3 µM (active); in [6] it was 3.01 µM (active); in [7], 4.66 µM (active). For the same compound, the result in assay [2], in [3] and in assay [4] was inactive.
Regarding `Nc1ccc([N+](=O)[O-])cc1O`, in assay [8], the compound was classed as inactive.
With `Oc1ccc(Nc2ccccc2)cc1`, the AC50 in assay [9] is 8.26 µM (active); in [10], 9.97 µM (active). Moreover, the result in assay [11], in assay [8] and in assay [12] was inactive.
Regarding `CCc1ccc(C(c2ccc(CC)cc2)C(Cl)Cl)cc1`, the AC50 is 3.11 µM (active) in assay [1] and 14.1 µM (active) in [3]. The outcome in [2] and in assay [10] was inactive.
In the case of `C1COCCN1`, the concentration at half-maximal activity (AC50) in [6] is 6.07 µM (active).
In the case of `CC(=O)Nc1ccc(N=Nc2cc(C)ccc2O)cc1`, the outcome in [3] was inactive. Further, the AC50 in assay [7] is 2.21 µM (active).
